Screens: PubChem, National Center for Advancing Translational Sciences (NCATS)
Compounds with a hit are over-represented: about 6.2% of the library has one in this group of screens.
Gal4-VP16 FLuc: Gal4-VP16 reporter inhibition counter-screen; Drosophila S2 Gal4-VP16 UAS-luciferase, luminescence, 20 h; Potency, µM (titrated, usually from 53.6 µM), for the others: at the top dose activity, negative = inhibition, hits mostly inhibitors; actives 3.5% (n = 310,000);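 note: Gal4-VP16 expression switched on by copper sulfate through the metallothionein promoter; nearly all actives have a fitted effect of over 50% in size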
RORg inh: inhibitors of mouse ROR gamma transcriptional activity. AID 2551. P51450. Drosophila S2 Gal4-RORgamma UAS-luciferase reporter, 20 h. actives 5.4% (n = 310,000). Potency, µM (doses to about 53.6 µM), inactives show at the highest dose activity change, negative = inhibition, hits mostly inhibitors; note: nearly all actives have a fitted effect of over 60% in size
Target sequence (P51450 whole entry, looked up, the tested form may be a part): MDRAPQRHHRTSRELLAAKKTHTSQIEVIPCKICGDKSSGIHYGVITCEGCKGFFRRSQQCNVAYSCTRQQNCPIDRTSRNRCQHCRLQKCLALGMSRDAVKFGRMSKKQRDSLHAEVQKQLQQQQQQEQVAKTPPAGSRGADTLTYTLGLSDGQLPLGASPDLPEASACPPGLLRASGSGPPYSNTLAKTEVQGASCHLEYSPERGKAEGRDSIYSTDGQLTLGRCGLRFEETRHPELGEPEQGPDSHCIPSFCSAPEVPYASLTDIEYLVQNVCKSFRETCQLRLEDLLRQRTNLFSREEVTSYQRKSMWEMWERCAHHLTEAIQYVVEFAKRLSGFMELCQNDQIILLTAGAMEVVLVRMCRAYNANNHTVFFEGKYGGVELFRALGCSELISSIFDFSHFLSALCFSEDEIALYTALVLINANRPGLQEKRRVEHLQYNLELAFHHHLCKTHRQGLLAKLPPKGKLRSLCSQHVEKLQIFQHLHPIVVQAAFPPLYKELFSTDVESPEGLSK
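Read-out: Photinus luciferase luminescence; inhibitors lower reporter signal. Insect Schneider cells with Gal4-ROR gamma fusion under metallothionein promoter, UAS reporter; 700 uM final copper sulfate induction, 20 hr, ambient temperature.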
Luc counter: Kinase-Glo luciferase inhibition (counter-screen) | Q27757 | Kinase-Glo luciferase, ATP luminescence, 8 min | Potency, µM (series often up to 38.3 µM), for the others: at the top dose activity change, negative = inhibition, most hits filed as inhibitors | actives 0.28% (n = 200,000) | AID 1379; note: nearly all actives have a fitted effect of over 60% in size
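Inhibition of Kinase-Glo luciferase light generation was assessed at 10 uM ATP in pH 7.2 imidazole buffer, with luminescence measured after eight minutes at ambient temperature.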
The depositor's hits bear a star; ? = inconclusive; · = not tested or not shown; [ ] = another dose, or the depositor's remark. Calls come from the whole dose curve; as a rule, active = well fitted curve in the direction sought with a large enough effect; inconclusive = small, poorly fitted or top-dose-only effect, or another doubt; inactive = no such curve, though single readings can be large; an effect the other way counts as inactive or inconclusive. % is set by controls: 0 for no effect and ±100 for the full control effect; potency is the fitted concentration of half-maximal effect.

SMILES	Gal4-VP16 FLuc	RORg inh	Luc counter
CCOC(=O)c1ccc(S(=O)(=O)N2CC(=O)Nc3ccccc32)cc1	-18%	8%	·
COc1cc(/C=N/Nc2nc(N3CCCC3)nc(N3CCCC3)n2)ccc1O	8%	-40%	-3%
CC(=O)Nc1ccc(N2C(=O)CC(Sc3nc(C)cc(C)n3)C2=O)cc1 (stereo not given)	3%	-7%	·
COc1ccc2nc(NC(=O)Nc3cccc4ccccc34)sc2c1	-18%	-16%	0%
Cc1cccc(N(CC(=O)NCc2ccco2)C(=O)CCC(=O)Nc2nccs2)c1	-2%	-2%	2%
CC12COC3(C(=O)Nc4ccc(Cl)cc4)CC1CCC32C (stereo not given)	-6%	21%	-2%
CCCCCCC(C)OC(=O)Nc1cccc2ccccc12 (stereo not given)	-3%	-4%	·
CCOc1ccc(C(=O)CCC(=O)N2CCN(c3ncccn3)CC2)cc1	0%	6%	·
Cc1ccccc1NC(=O)c1ccccc1NC(=O)c1cccs1	23%	33%	·
CN1/C(=C/C(=O)CSc2ccccc2C(=O)O)C(C)(C)c2ccccc21	-7%	2%	·
CC(C)c1nnc(NC(=O)CSc2ccccc2)s1	0%	-28%	-2%
O=C(NCC(O)c1ccccc1)c1cccs1 (stereo not given)	-5%	-28%	·
O=C(N/N=C/c1ccc(OC(=O)c2ccc(Br)cc2)cc1)c1ccncc1	-1%	14%	·
Cc1ccc(NC(=S)N2CCN(c3ccccc3F)CC2)c(C)c1	7.1µM*	8.9µM*	·
COc1ccc(-n2cc(-c3ccccc3)c3c(NN4CCOCC4)ncnc32)cc1	?	4.5µM*	3%
CNC(=O)[C@]1(C)C[C@H]1[C@H](NC(=O)[C@]1(C)C[C@H]1[C@H](NC(=O)OCc1ccccc1)c1ccccc1)c1ccccc1	13%	28%	-2%
Cc1ccccc1NC(=S)N(Cc1cccs1)C1CCCCC1	4%	13µM*	7%
CCCOc1ccc(CC(=O)NCc2ccco2)cc1OC	5%	11µM*	1%
CCOc1ccc(C(CC(=O)O)NC(=O)C(CC)c2ccccc2)cc1 (stereo not given)	-1%	1%	·
CC(C)NC(=S)N/N=C/c1cccnc1	-25%	?	·
C#CCCCO/N=C1/[C@H]2O[C@@H]2[C@@H](O)[C@H]2[C@H]1CCn1c(=O)n(-c3ccccc3)c(=O)n12	13%[10 µM]	-5%[10 µM]	·
COc1cccc(C(=O)NC(=S)Nc2ccc([N+](=O)[O-])cc2C)c1	?	7.1µM*	2%
Cc1noc(C)c1-c1ccc2ncnc(NCc3ccc(Br)cc3)c2c1	11µM*	11µM*	·
Cc1cc(C)nc(NC(=O)C2c3ccccc3Oc3ccccc32)n1	3%	-11%	1%
O=[N+]([O-])c1cccc(-c2n[nH]c(=S)n2Cc2ccccc2)c1	?	7.1µM*	-1%
SMILES	Gal4-VP16 FLuc	RORg inh	Luc counter
CCOC(=O)/C(=C\c1cccnc1)C(=O)c1cc(C(C)=O)c(Nc2ccccc2)s1	4.5µM*	3.5µM*	22%
Cc1nccn1CC(=O)N/N=C/c1c[nH]c2ccccc12	3%	7%	·
CCOC(=O)CNS(=O)(=O)c1ccc(F)cc1Br	0%	11%	·
Cc1ccc(NCc2ccccc2O)c(C)c1	-5%	0%	4%
O=C(Nn1c(=O)[nH]c2ccsc2c1=O)c1ccccc1	2%	-1%	2%
Cc1cnn(-c2ccc3nnc(-c4ccc(Cl)cc4)n3n2)c1	3%	16%	-5%
CC[C@H](C)[C@H](NC(=O)[C@H](Cc1ccc(O)cc1)NC(=O)[C@@H](NC(=O)[C@@H](N)CCCN=C(N)N)C(C)C)C(=O)N[C@@H](Cc1cnc[nH]1)C(=O)N1CCC[C@H]1C(=O)N[C@@H](Cc1ccccc1)C(=O)O	-5%	2%	·
COc1ccc(-c2cn3nc4c(nc3n2)CCCC4)cc1	1.3µM*	?	-26%
CC(=O)c1cccc(NC(=O)Cn2cnc(S(=O)(=O)N3CCCC3)c2)c1	-12%	-11%	·
O=[N+]([O-])c1ccc(C[n+]2cc(-c3ccccc3)n3c2CCCCC3)cc1	8%	-3%	·
O=C(NC(=S)Nc1ccc2c(c1)OCO2)c1ccc(Cl)cc1	5.6µM*	5µM*	-2%
COc1cc(/C=N/O)ccc1OCc1ccccc1Cl	5µM*	1µM*	1%
Cc1sc2nc(CSc3cccc(C(F)(F)F)c3)[nH]c(=O)c2c1C	-21%	?	·
Cc1ccc(NC(=O)Nc2ccc(F)cc2)cc1Cl	-2%	37%	-2%
Cc1cccc(OCC(=O)Nc2cc(C)ccc2O)c1	-17%	-44%	3%
O=C(Nc1ccccc1NC(=O)NC1CCCCC1)NC1CCCCC1	·	-2%[0.365 µM]	-2%
O=C(Nc1nc(-c2ccccc2)cs1)Nc1ccc(F)cc1F	-2%	-4%	2%
COC(=O)c1ccc(NC(=O)COc2ccc([N+](=O)[O-])cc2)cc1	10µM*	-44%	·
Cc1sc2nc(SCC(=O)NCCOCCO)n(C)c(=O)c2c1C	5%	11%	1%
O=[N+]([O-])c1ccc(N2CCN(C(=S)c3cccc([N+](=O)[O-])c3)CC2)cc1	-7%	4%	·
Nc1ccccc1C#CC(=O)c1ccccc1	7.1µM*	7.1µM*	·
Nc1nc(CN2CCN(c3ccccc3F)CC2)nc(Nc2ccccc2)n1	7%	?	0%
Cc1c(Cl)cccc1NC(=O)CCN1CCOCC1	-6%	-21%[1.91 µM]	·
O=C1CN(C(=O)COc2ccc(Cl)cc2Cl)c2ccccc2N1	-4%	11%	·
COc1ccc(/C=N/Nc2nncn2N)cc1Br	?	16%[1.91 µM]	·
SMILES	Gal4-VP16 FLuc	RORg inh	Luc counter
N/C(=N\NC(=O)c1cccc(F)c1)c1cc2ccccc2oc1=O	3.5µM*	1µM*	·
CC(=O)c1cccc(NC(=O)c2cc3ccccn3n2)c1	?	8.9µM*	-12%
CC1=CC(C)(C)NC(=S)N1c1ccc(C)c(C)c1	4.5µM*	0.56µM*	-2%
CCCN1C(=O)S/C(=C/c2ccc(N3CCOCC3)o2)C1=O	-14%	-2%	·
Cc1ccc(/C=N/NC(=O)c2ccc3c(c2)OCCO3)s1	?	5.6µM*	·
COc1ccc(CN=C2NN=C(c3ccc(Cl)cc3)CS2)cc1	-7%	?	0%
O=C(CSc1ccccc1)N/N=C/c1ccccc1O	1.6µM*	0.63µM*	2%
Cc1[nH]n(C2=NCCS2)c(=O)c1N=Nc1ccccc1	8%	-6%	6%
O=[N+]([O-])c1ccc(C[n+]2cc(-c3ccc(Cl)c(Cl)c3)n3c2CCCCC3)cc1	-15%	0.25µM*	·
Cn1cccc1/C=N/NC(=O)Cc1ccccc1	7%	9%	·
Cc1nc(-c2ccc(S(=O)(=O)N3CCN(CCc4ccccc4)CC3)s2)cs1	-3%	10%	·
COc1ccc(NC(=O)CSc2ccccc2)c(OC)c1	4%	-23%	-4%
COc1cc(C(=O)N/N=C(\c2ccccc2)c2ccccn2)cc(OC)c1OC	1.3µM*	1.3µM*	0%
COCC(=O)N1CCC(n2nnc3cc(C(F)(F)F)ccc32)CC1	-2%	14%	2%
CC[C@H](C)[C@H](NC(=O)[C@H](C)NC(=O)[C@H](CC(N)=O)NC(=O)[C@H](CCCCN)NC(=O)[C@H](Cc1ccccc1)NC(=O)[C@H](CC(C)C)NC(=O)[C@@H](NC(=O)[C@@H](NC(=O)[C@H](CC(C)C)NC(=O)[C@@H]1CCCN1C(=O)[C@@H](NC(=O)[C@H](CCC(N)=O)NC(=O)[C@H](CO)NC(=O)[C@H](CCCCN)NC(=O)[C@H](CCC(=O)O)NC(=O)[C@H](CO)NC(=O)[C@@H](NC(=O)[C@H](CCSC)NC(=O)[C@H](Cc1ccccc1)NC(=O)CNC(=O)CNC(=O)[C@@H](N)Cc1ccc(O)cc1)[C@@H](C)O)[C@@H](C)O)C(C)C)[C@@H](C)O)C(=O)N[C@H](C(=O)N[C@@H](CCCCN)C(=O)N[C@@H](CC(N)=O)C(=O)N[C@@H](C)C(=O)N[C@@H](Cc1ccc(O)cc1)C(=O)N[C@@H](CCCCN)C(=O)N[C@@H](CCCCN)C(=O)NCC(=O)N[C@@H](CCC(=O)O)C(=O)O)[C@@H](C)CC	7%	-20%	·
